Test results reported in PubChem BioAssay (NCATS).
Values joined by “and” are separate entries in the source; they are usually repeats but may differ in a detail not shown here. Identical values can stand only once. Records with an inconclusive call do not appear. Active and inactive are the calls of the source. Calls follow the shape of the dose curve; as a rule, active = well fitted activation curve with a large enough effect; inconclusive = small, poorly fitted or top-dose-only effect; inactive = flat fitted curve, though single readings scatter.

assay: qHTS assay for environmental chemicals that activate the Aryl hydrocarbon Receptor (AhR) signaling pathway (AID 651777); conditions: 1A2-DRE human hepatoma cells, luciferase, 24 h; activation: hits give high values; also: nearly all actives have a fitted effect of over 15% in size; as to activation: % of control where 0% means no effect
Description: National Center for Advancing Translational Sciences [NCATS]
NIH Chemical Genomics Center [NCGC]
U.S. Environmental Protection Agency [EPA]
National Institutes of Environmental Health Sciences [NIEHS]
National Toxicology Program [NTP]
The Aryl hydrocarbon Receptor (AhR) plays a critical role in the development of cancer or neoplasm and its formation is most likely due to genetic mutations and the influence of environment. Exposure to environmental pollutants such as polycyclic aromatic hydrocarbons (PAH), their halogenated derivatives and heterocyclic amines causes the induction of phase I and II enzymes. The transcriptional activation of CYP1A2 is directly regulated by AhR.
A cell based assay (1A2-DRE cells, developed by Puracyp, Inc., CA) was used to assess the activation of AhR. Human hepatoma cells were stably transfected with the dioxin response element (DRE) and CYP1A2 promoter fused to a luciferase gene. Increased luciferase activity can be used to identify the compounds that cause the induction of CYP1A2 and AhR activation.
1,200 cells in 5 uL/well were dispensed into white wall/solid bottom 1536-well plates using a Multidrop Combi (Thermo Scientific) dispenser. Following transfer of 23 nL compound or DMSO vehicle by a pin tool, the plates were incubated 24 hr at 37 C and 5% CO2. 5 ul One-Glo (Promega) was then added to each well and following 30 min incubation at room temperature, luciferase activity was quantified on a ViewLux CCD-based plate reader.
Potency is read from the fitted curve at half-maximal effect.

SMILES	activation	Potency
O=C(O)c1cc(Cl)ccc1Cl	-1.02% (inactive)	–
S=C1NCCN1	4.55% (inactive) and -3.06% (inactive)	–
ClC(Cl)Br	0.136% (inactive)	–
N#C/C=C/C#N	5.04% (inactive)	–
O=[N+]([O-])c1cccc(O)c1	1.58% (inactive)	–
Clc1ccc(C(Cl)(Cl)Cl)c(Cl)c1	-1.61% (inactive)	–
ClP(Cl)(Cl)(Cl)Cl	-0.379% (inactive)	–
O=[N+]([O-])c1cccc2c([N+](=O)[O-])cccc12	0.19% (inactive)	–
C=CC=O	1.3% (inactive)	–
OC[P+](CO)(CO)CO	-0.473% (inactive) and -0.989% (inactive)	–
CN=C=O	-0.54% (inactive)	–
Nc1ccc(-c2ccc(N)cc2)cc1	11.6% (inactive)	–
CCN(N=O)C(N)=O	0.0477% (inactive)	–
Clc1cccc(Cl)c1	-1.27% (inactive)	–
CCCCCc1cc(O)cc(O)c1	9.87% (inactive)	–
Cc1cc(C)cc(OP(=O)(Oc2cc(C)cc(C)c2)Oc2cc(C)cc(C)c2)c1	12.8% (inactive)	–
CC(C)OS(C)(=O)=O	1.58% (inactive)	–
CCCCC(CC)COC(=O)c1ccc(C(=O)OCC(CC)CCCC)c(C(=O)OCC(CC)CCCC)c1 (stereo not given)	-0.0808% (inactive)	–
Cc1cc(-c2cc(C)c(N)c(C)c2)cc(C)c1N	–	10 µM (active)
NNC(N)=S	0.972% (inactive)	–

SMILES	activation	Potency
O=[N+]([O-])c1cc(Cl)c(Cl)c(Cl)c1	0.049% (inactive)	–
Cc1cnc[nH]1	1.06% (inactive)	–
CC(C)Br	-0.85% (inactive)	–
CC(C)(C)OOC(=O)c1ccccc1	-1.19% (inactive) and 0.23% (inactive)	–
c1ccc(OCC2CO2)cc1 (stereo not given)	0.197% (inactive)	–
CC(C)[N+](=O)[O-]	0.897% (inactive)	–
c1ccc2c(c1)ccc1cc3c(ccc4ccccc43)cc12	–	2.82 µM (active)
Cc1ccc2c(C)cccc2c1	-0.533% (inactive)	–
CC[N+](=O)[O-]	-0.343% (inactive)	–
Cc1cc(Cl)ccc1O	0.484% (inactive)	–
CN(C)C(=O)Cl	-0.443% (inactive)	–
Clc1ccccc1	-0.0364% (inactive)	–
c1ccc(N=NNc2ccccc2)cc1	–	12.6 µM (active) and 1.41 µM (active)
Nc1ccc([N+](=O)[O-])cc1[N+](=O)[O-]	0.484% (inactive)	–
Cc1cccc(N)c1C	0.811% (inactive)	–
Nc1ccccc1-c1ccccc1	-0.114% (inactive)	–
O=Cc1ccc(Cl)cc1Cl	-0.378% (inactive)	–
Nn1cnnc1	0.198% (inactive)	–
OCCBr	-0.283% (inactive)	–
C[N+](=O)[O-]	0.25% (inactive)	–
